# ChEMBL document CHEMBL1961873, “Compounds: GSK PKIS; Assays: Nanosyn kinase panel” (2012)
# What was measured:
# [1] = target: Serine/threonine-protein kinase MRCK alpha (Homo sapiens) (UniProt Q5VT25); settings: at 0.1 µM
# [2] = target: Serine/threonine-protein kinase MRCK alpha (Homo sapiens) (UniProt Q5VT25); settings: at 1 µM
# [3] = target: Serine/threonine-protein kinase MRCK beta (Homo sapiens) (UniProt Q9Y5S2); settings: at 0.1 µM
# [4] = target: Serine/threonine-protein kinase MRCK beta (Homo sapiens) (UniProt Q9Y5S2); settings: at 1 µM
# [5] = target: Ribosomal protein S6 kinase alpha-5 (Homo sapiens) (UniProt O75582); settings: at 0.1 µM
# [6] = target: Ribosomal protein S6 kinase alpha-5 (Homo sapiens) (UniProt O75582); settings: at 1 µM
# [7] = target: Ribosomal protein S6 kinase alpha-4 (Homo sapiens) (UniProt O75676); settings: at 0.1 µM
# Chain of Ribosomal protein S6 kinase alpha-4 (Homo sapiens) (O75676 whole entry, looked up): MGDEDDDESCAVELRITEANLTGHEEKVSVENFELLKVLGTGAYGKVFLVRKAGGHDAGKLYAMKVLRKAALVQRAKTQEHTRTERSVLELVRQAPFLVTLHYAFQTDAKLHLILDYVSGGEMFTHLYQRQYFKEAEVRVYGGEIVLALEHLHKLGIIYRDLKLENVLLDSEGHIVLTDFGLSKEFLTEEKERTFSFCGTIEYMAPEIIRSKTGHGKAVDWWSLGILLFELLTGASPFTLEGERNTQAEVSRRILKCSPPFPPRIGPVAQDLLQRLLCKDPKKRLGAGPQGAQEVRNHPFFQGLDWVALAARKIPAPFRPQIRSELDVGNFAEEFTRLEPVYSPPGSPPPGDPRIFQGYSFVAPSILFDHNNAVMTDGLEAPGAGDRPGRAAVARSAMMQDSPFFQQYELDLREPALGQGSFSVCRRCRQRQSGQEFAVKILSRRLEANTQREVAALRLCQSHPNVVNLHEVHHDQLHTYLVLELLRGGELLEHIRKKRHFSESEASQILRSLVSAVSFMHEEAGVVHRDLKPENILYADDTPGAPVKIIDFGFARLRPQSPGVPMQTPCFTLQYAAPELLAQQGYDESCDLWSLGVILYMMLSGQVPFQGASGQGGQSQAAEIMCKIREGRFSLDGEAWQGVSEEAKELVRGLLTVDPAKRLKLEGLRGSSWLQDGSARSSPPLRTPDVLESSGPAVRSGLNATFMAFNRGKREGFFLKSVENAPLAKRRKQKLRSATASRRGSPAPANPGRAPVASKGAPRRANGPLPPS
# [8] = target: Ribosomal protein S6 kinase alpha-4 (Homo sapiens) (UniProt O75676); settings: at 1 µM
# [9] = target: Ribosomal protein S6 kinase beta-1 (Homo sapiens) (UniProt P23443); settings: at 0.1 µM
# Chain of Ribosomal protein S6 kinase beta-1 (Homo sapiens) (P23443 whole entry, looked up): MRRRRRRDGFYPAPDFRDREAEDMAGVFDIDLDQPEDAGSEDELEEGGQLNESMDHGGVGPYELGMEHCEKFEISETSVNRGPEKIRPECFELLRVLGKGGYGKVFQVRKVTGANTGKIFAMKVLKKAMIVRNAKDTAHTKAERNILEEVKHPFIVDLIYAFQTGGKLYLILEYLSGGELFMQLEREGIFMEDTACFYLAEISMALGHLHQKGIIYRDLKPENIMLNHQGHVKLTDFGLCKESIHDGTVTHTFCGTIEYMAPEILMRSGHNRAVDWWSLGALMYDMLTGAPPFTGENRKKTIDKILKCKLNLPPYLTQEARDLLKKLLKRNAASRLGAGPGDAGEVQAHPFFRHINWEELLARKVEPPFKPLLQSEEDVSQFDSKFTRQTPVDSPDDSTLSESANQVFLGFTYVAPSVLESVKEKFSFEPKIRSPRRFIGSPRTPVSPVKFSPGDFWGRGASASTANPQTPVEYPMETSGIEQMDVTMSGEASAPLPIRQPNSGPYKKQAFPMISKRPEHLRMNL
# [10] = target: Ribosomal protein S6 kinase beta-1 (Homo sapiens) (UniProt P23443); settings: at 1 µM
# [11] = target: T1, 3-phosphoinositide-dependent protein kinase 1 (Homo sapiens) (UniProt O15530); settings: at 0.1 µM;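 further: values are mean inhibition of PDK1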
# T1 sequence (whole entry): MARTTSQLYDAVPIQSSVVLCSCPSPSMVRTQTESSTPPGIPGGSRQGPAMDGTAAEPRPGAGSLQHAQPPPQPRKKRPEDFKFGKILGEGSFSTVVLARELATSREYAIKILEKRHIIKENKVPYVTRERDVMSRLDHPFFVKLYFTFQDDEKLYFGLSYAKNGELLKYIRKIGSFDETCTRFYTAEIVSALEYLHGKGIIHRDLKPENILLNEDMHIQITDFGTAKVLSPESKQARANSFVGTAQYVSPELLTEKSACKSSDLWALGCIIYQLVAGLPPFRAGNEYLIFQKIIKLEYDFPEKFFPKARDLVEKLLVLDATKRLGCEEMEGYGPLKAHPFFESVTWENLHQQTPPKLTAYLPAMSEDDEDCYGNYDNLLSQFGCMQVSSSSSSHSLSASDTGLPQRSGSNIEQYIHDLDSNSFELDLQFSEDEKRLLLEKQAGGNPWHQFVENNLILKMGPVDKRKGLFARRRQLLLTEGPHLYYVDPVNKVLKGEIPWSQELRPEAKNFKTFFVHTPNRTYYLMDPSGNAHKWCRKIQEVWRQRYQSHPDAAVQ
# [12] = target: cAMP-dependent protein kinase catalytic subunit alpha (Homo sapiens) (UniProt P17612); settings: at 0.1 µM
# [13] = target: cAMP-dependent protein kinase catalytic subunit alpha (Homo sapiens) (UniProt P17612); settings: at 1 µM
# [14] = target: Protein kinase C alpha type (Homo sapiens) (UniProt P17252); settings: at 0.1 µM
# [15] = target: Protein kinase C alpha type (Homo sapiens) (UniProt P17252); settings: at 1 µM
# [16] = target: Protein kinase C beta type (Homo sapiens) (UniProt P05771); settings: at 0.1 µM
# [17] = target: Protein kinase C beta type (Homo sapiens) (UniProt P05771); settings: at 1 µM
# [18] = target: Protein kinase C eta type (Homo sapiens) (UniProt P24723); settings: at 0.1 µM
# [19] = target: Protein kinase C eta type (Homo sapiens) (UniProt P24723); settings: at 1 µM
# [20] = target: Protein kinase C gamma type (Homo sapiens) (UniProt P05129); settings: at 0.1 µM;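 further: values are mean percent inhibition of PKC gamma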
# Chain of Serine/threonine-protein kinase MRCK beta (Homo sapiens) (Q9Y5S2 whole entry): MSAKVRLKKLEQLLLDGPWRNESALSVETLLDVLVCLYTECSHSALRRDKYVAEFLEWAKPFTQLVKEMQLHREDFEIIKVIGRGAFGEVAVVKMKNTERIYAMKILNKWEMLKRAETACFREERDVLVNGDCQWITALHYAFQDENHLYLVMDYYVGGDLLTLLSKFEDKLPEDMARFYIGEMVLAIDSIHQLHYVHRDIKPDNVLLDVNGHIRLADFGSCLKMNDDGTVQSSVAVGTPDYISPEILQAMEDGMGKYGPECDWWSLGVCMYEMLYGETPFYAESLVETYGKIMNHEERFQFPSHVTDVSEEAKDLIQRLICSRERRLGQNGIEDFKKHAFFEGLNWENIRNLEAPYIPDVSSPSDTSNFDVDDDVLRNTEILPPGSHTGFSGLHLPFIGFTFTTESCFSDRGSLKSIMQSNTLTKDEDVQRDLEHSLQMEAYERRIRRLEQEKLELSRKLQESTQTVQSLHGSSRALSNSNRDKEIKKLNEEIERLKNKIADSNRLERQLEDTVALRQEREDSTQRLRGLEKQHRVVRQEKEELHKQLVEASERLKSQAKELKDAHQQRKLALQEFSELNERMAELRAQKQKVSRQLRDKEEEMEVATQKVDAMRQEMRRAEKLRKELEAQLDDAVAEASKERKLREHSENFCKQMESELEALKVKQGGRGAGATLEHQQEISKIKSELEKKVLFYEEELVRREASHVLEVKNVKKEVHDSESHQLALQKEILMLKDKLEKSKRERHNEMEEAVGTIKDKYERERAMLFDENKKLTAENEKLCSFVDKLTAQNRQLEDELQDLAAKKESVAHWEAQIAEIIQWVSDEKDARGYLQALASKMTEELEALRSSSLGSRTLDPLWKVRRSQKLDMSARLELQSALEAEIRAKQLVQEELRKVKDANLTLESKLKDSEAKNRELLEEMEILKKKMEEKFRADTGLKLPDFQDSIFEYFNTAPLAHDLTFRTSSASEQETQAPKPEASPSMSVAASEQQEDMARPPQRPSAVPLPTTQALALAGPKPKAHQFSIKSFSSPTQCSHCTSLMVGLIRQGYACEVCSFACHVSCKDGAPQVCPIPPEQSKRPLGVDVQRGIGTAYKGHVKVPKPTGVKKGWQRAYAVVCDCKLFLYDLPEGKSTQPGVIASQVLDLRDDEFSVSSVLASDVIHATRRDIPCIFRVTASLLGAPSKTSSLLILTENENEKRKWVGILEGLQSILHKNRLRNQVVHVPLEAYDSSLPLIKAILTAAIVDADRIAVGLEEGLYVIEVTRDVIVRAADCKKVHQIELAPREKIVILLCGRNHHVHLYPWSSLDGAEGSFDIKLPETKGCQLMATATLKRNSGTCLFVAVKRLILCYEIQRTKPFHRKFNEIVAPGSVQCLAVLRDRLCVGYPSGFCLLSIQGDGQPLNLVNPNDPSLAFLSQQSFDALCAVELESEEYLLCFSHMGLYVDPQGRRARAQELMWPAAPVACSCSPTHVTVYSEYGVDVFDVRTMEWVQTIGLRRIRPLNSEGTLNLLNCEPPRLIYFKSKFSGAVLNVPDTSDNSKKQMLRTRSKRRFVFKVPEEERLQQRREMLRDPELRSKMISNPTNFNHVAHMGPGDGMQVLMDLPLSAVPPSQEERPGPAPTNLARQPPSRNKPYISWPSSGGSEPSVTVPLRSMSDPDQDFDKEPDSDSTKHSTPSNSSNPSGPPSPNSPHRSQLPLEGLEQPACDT
# Chain of Serine/threonine-protein kinase MRCK alpha (Homo sapiens) (Q5VT25 whole entry): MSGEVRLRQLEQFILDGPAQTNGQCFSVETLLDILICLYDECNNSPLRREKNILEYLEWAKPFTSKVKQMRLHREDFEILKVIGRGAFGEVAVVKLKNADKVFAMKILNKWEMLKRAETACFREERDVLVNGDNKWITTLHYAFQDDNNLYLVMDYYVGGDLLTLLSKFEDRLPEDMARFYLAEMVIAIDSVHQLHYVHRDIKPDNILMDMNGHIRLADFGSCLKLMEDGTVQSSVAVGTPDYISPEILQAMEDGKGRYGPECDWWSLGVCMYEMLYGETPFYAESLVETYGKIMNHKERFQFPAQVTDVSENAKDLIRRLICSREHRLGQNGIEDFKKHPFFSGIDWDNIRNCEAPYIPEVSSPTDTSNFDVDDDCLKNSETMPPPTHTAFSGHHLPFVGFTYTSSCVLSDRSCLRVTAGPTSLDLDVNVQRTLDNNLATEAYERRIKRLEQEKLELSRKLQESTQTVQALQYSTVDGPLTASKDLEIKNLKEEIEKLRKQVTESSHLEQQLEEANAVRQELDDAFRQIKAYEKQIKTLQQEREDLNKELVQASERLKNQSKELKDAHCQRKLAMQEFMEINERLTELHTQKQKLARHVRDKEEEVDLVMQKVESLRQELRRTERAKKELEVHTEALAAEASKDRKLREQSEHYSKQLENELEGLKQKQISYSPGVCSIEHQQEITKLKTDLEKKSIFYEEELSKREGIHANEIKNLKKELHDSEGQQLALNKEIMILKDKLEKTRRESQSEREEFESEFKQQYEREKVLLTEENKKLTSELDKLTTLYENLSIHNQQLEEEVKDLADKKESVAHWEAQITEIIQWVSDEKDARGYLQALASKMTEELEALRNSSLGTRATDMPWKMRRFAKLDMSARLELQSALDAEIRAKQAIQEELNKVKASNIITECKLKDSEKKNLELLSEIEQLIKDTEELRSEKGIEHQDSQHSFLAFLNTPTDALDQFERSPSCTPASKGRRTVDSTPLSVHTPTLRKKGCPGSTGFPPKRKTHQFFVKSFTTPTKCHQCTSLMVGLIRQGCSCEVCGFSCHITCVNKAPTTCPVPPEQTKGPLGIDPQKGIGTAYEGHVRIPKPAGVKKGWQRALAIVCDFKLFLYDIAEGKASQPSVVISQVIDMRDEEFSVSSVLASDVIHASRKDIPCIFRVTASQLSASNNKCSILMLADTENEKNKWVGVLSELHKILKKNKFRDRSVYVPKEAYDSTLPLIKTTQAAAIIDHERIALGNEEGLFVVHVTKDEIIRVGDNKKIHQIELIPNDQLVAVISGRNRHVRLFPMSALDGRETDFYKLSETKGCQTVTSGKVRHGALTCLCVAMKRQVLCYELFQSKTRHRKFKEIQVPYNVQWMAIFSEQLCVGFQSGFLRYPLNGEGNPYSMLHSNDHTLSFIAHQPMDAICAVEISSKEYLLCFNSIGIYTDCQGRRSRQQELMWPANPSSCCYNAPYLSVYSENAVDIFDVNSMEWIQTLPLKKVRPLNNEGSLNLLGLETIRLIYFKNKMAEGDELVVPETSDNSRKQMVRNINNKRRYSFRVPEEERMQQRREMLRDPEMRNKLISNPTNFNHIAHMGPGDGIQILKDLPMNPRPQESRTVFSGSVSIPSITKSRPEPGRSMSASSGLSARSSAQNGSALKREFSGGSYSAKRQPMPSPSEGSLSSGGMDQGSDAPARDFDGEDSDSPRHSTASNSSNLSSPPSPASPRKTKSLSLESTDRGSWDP
SMILES,inhibition [1],inhibition [2],inhibition [3],inhibition [4],inhibition [5],inhibition [6],inhibition [7],inhibition [8],inhibition [9],inhibition [10],inhibition [11],inhibition [12],inhibition [13],inhibition [14],inhibition [15],inhibition [16],inhibition [17],inhibition [18],inhibition [19],inhibition [20]
COc1cccc(-n2ncc3c(N/N=C/c4ccc(S(C)(=O)=O)cc4)ncnc32)c1,-0.29%,-0.45%,0.04%,0.16%,-1.19%,-0.55%,1.78%,2.04%,1.23%,5.85%,2.37%,-3.29%,-0.93%,-3.07%,-0.59%,2.22%,7.27%,1.23%,2.85%,1.86%
CN1CCN(C(=O)c2ccc(NC(=O)Nc3ccc(N(C)c4ccnc(Nc5ccc(CS(C)(=O)=O)cc5)n4)cc3)cc2)CC1,5.17%,7.71%,-0.06%,3.61%,1.16%,3.3%,2.61%,13.8%,1.43%,5.8%,1.6%,1.2%,4.5%,-0.39%,0.75%,0.01%,2.15%,3.18%,2.34%,2.19%
Nc1ccc(C#Cc2cncnc2Nc2ccc(OCc3cccc(F)c3)c(Cl)c2)cc1,-1.73%,0.19%,1.04%,1.18%,1.3%,-0.19%,1.93%,3.14%,0.9%,0.85%,-0.28%,3.59%,2.77%,0.42%,1.03%,1.2%,2.03%,4.79%,2.72%,-0.9%
Cc1ccc(O)cc1Nc1ccnc2ccc(S(C)(=O)=O)cc12,-0.59%,3.17%,-0.33%,1.42%,11.4%,9.44%,2.55%,3.94%,3.76%,2.87%,1.13%,3.25%,11.9%,1.78%,11.2%,1.93%,4.87%,2.56%,6.46%,0.83%
C[C@@H](Oc1cc(-n2cnc3ccc(OC[C@@H](O)CO)cc32)sc1C(N)=O)c1ccccc1Cl,-0.35%,4.31%,1.02%,3.59%,-1.23%,-0.54%,0.35%,1.7%,0.75%,1.5%,0.22%,-0.26%,-0.61%,-0.25%,3.02%,-0.38%,1.7%,0.53%,0.23%,-1.57%
FC(F)(F)c1ccc(-c2nn3ncccc3c2-c2ccnc(Nc3ccc4c(c3)OCCO4)n2)cc1,7.63%,5.17%,6.18%,4.64%,3.36%,4.3%,5.05%,6.41%,1.5%,2.06%,1.11%,6.1%,6.96%,0.99%,1.28%,8.14%,11.9%,1.27%,6.69%,5.17%
CN(C)C(=O)O[C@H]1CN[C@H](C#Cc2cc3ncnc(Nc4ccc(OCc5cccc(F)c5)c(Cl)c4)c3s2)C1,-0.3%,-0.73%,0.58%,2.77%,2.4%,4.95%,0.06%,4.03%,0.89%,2.08%,1.92%,2.32%,4.73%,0.57%,-0.37%,-1.06%,0.39%,1.05%,1.68%,3.2%
O=S(=O)(CCOCc1ccc(-c2ccc3ncnc(Nc4ccc(OCc5cccc(F)c5)c(Cl)c4)c3c2)o1)c1ccccc1,0.06%,-0.21%,0.42%,1.18%,0.65%,0.85%,-0.78%,0.33%,-1.35%,-0.16%,-0.28%,0.54%,-0.2%,0.23%,0.58%,-0.21%,-0.92%,1.32%,1.22%,0.84%
NC(=O)c1cccc(Nc2nccc(Nc3cccc(F)c3)n2)c1,1.84%,0.87%,0.04%,1.43%,1.48%,0.2%,0.68%,1.21%,0.38%,1.99%,-1.35%,1.44%,0.76%,0.15%,4.54%,-2.22%,-5.72%,1.84%,2.62%,2.94%
Cc1ccc2c(c1)/C(=N/Nc1ccc(S(N)(=O)=O)cc1)C(=O)N2,0.22%,1.3%,-0.79%,1.36%,0.95%,1.23%,-1.41%,2.32%,0.52%,2.59%,0.19%,0.27%,1.28%,0.13%,-0.36%,-0.92%,0.39%,-0.77%,-1.47%,-1.71%
Oc1cccc(-c2nc(-c3ccccc3)[nH]c2-c2ccncc2)c1,-0.93%,2.63%,-0.32%,0.92%,3.05%,4.64%,1.9%,3.89%,1.55%,6.44%,4.03%,2.46%,6.88%,0.69%,3.01%,2.07%,8.23%,2.41%,9.76%,2.86%
CS(=O)(=O)CCNCc1nc(-c2ccc3ncnc(Nc4ccc(OCc5cccc(C(F)(F)F)c5)cc4)c3c2)cs1,4.26%,2.95%,-0.6%,0.82%,0.64%,1.57%,1.54%,2.66%,1.22%,1.83%,0.07%,1.46%,0.51%,-0.15%,-0.72%,0.26%,1.43%,3.05%,2.2%,0.96%
COc1cccc(-n2ncc3c(N/N=C/c4ccc(C)cc4)ncnc32)c1,4.17%,5.98%,1.06%,1.73%,-3.87%,-2.7%,3.45%,5.55%,2.62%,3.95%,0.64%,3.22%,2.93%,0.52%,1.66%,0.67%,1.01%,5.56%,4.73%,2.06%
Cc1cc(Cl)cc2c1NC(=O)C2=NNc1ccc(S(N)(=O)=O)cc1,0.98%,2.69%,0.17%,-0.38%,3.06%,2.08%,2.85%,3.47%,0.25%,2.34%,0.95%,1.21%,1.37%,0.07%,-0.61%,0.78%,2.56%,-0.95%,2.95%,0.4%
